Records with an inconclusive call do not appear. The source made the active and inactive calls. The call rests on the fitted dose curve; in most records, active means well fitted cell-killing curve with a large enough effect; inconclusive means small, poorly fitted or top-dose-only effect, or effect the other way; inactive means no such curve, though single readings can be large or run the other way.
experiment: Quantitative High-Throughput drug screen in 47 multiple myeloma cell lines against the NCATS MIPE library collection: Delta47_JCRB cell viability assay (AID 1918925; further: nearly all actives have a fitted effect of over 45% in size); settings: Delta47 myeloma viability, CellTiter-Glo ATP, 48 h; series mostly up to 45.8 µM; viability (% of DMSO): at the top concentration
From the text: PI: Beverly A. Mock Ph.D.
Laboratory of Cancer Biology and Genetics,
Center for Cancer Research, National Cancer Institute,
National Institute of Health, Bethesda, Maryland
Drug resistance and disease progression are common in multiple myeloma (MM) patients, underscoring the need for new therapeutic combinations. […] We hypothesized that effective combinations would reduce MYC expression and enhance p16 activity. […] These preclinical data identify potentially useful drug combinations for evaluation in drug-resistant MM and reveal potential mechanisms of combined drug sensitivity.
Described herein is the primary MIPE qHTS used to cherrypick compounds. Validated compounds were then further tested for potential synergistic activiy.
[1] Peat TJ, Gaikwad SM, Dubois W, Gyabaah-Kessie N, Zhang S, Gorjifard S, Phyo Z, Andres M, Hughitt VK, Simpson RM, Miller MA, Girvin AT, Taylor A, Williams D, D'Antonio N, Zhang Y, Rajagopalan A, Flietner E, Wilson K, Zhang X, Shinn P, Klumpp-Thomas C, McKnight C, Itkin Z, Chen L, Kazandijian D, Zhang J, Michalowski AM, Simmons JK, Keats J, Thomas CJ, Mock BA. Drug combinations identified by high-throughput screening promote cell cycle transition and upregulate Smad pathways in myeloma. Cancer Lett. 2023 Aug 1;568:216284. doi: 10.1016/j.canlet.2023.216284. Epub 2023 Jun 24. PMID: 37356470; PMCID: PMC10408729.
SEQUENCE No. (e.g., 1, 2, 3, etc.); […] (e.g., Cells, Incubation, Reagent, etc.); VALUE and DESCRIPTION.
1; Cells; 5 uL; white, solid bottom 1536-well Greiner assay plate.
2; Compounds; 23 nL; Kalypsis pin tool (Wako USA) equipped with a 1536-well pin head to transfer to the assay plates.
3; Incubation; 48 hours; 37C incubation.
4; Reagent;5uL; CellTiter Glo (Promega).
5; Detector; 425V; Luminescence; Viewlux PerkinElmer.
NOTES (numbers refer to Sequence numbers above)
1. The cell-based screening methods employed in this study were like those previously published. Briefly, the corresponding myeloma cell lines were screened in 1,536-well plates with 500 cells, 5-uL per well for inhibition of cell viability (assessed by measuring ATP levels with CellTiterGlo).
2. NCATS MIPE 4.0 library of approved and investigational drugs were added using the Kalypsis pin tool. Wells treated with DMSO only for 100% viability and media only wells for 0% viability were used as controls.
3. The assay plates were covered and incubated for 48 hours in a 37C, 5% CO2 incubator with controlled humidity.
4. After 48 hours, CellTilter-GloTM luminescent substrate mix (Promega) reagent was added to the assay plate and plates we incubated for 5 min at room temperature.
5. Signal was measured as median relative luminescence units on a ViewLux (PerkinElmer) multiplate reader.
[1] Heske CM, Davis MI, Baumgart JT, Wilson K, Gormally MV, Chen L, Zhang X, Ceribelli M, Duveau DY, Guha R, Ferrer M, Arnaldez FI, Ji J, Tran HL, Zhang Y, Mendoza A, Helman LJ, Thomas CJ. Matrix Screen Identifies Synergistic Combination of PARP Inhibitors and Nicotinamide Phosphoribosyltransferase (NAMPT) Inhibitors in Ewing Sarcoma. Clin Cancer Res. 2017 Dec 1;23(23):7301-7311. doi: 10.1158/1078-0432.CCR-17-1121. Epub 2017 Sep 12. PMID: 28899971; PMCID: PMC6636827.
Potency means the concentration at half of the fitted maximal effect.

| Compound | Potency | viability (% of DMSO) |
| --- | --- | --- |
| Cn1c(CCCC(=O)O)nc2cc(N(CCCl)CCCl)ccc21 | 1.18 µM (active) |  |
| COC[C@@H](NC(C)=O)C(=O)NCc1ccccc1 |  | 117% (inactive) |
| CNCC(O)c1ccc(O)cc1 (stereo not drawn) |  | 88.4% (inactive) |
| C[C@@H]1[C@@H](CC(C[C@H]2O[C@@H]3O[C@]4(C)CC[C@@H]5[C@H](C)CC[C@@H]([C@H]2C)[C@@]35OO4)C[S+](=O)([O-])c2ccc(COC(=O)N(C)C)cc2)O[C@@H]2O[C@]3(C)CC[C@H]4[C@H](C)CC[C@@H]1[C@@]24OO3 (stereo partly drawn) | 0.235 µM (active) |  |
| C[C@@H]1[C@@H](C(=O)C[C@H]2O[C@@H]3O[C@]4(C)CC[C@@H]5[C@H](C)CC[C@@H]([C@H]2C)[C@@]35OO4)O[C@@H]2O[C@]3(C)CC[C@H]4[C@H](C)CC[C@@H]1[C@@]24OO3 | 0.235 µM (active) |  |
| COC[C@H]1OC(=O)c2coc3c2[C@@]1(C)C1=C(C3=O)C2CCC(=O)[C@@]2(C)C[C@H]1OC(C)=O (stereo partly drawn) | 0.0469 µM (active) |  |
| CN(C)[C@@H]1C(=O)C(C(N)=O)=C(O)[C@@]2(O)C(=O)C3=C(O)c4c(O)cccc4[C@@](C)(O)[C@H]3C[C@@H]12 |  | 123% (inactive) |
| O=C(O)C(=O)c1cn(Cc2ccccc2)c2ccc(-c3ccc(OC(F)(F)F)cc3)cc12 | 20.9 µM (active) |  |
| COc1ccc(C(CN(C)C)C2(O)CCCCC2)cc1 (stereo not drawn) |  | 96.6% (inactive) |
| COc1ccc(C(=O)c2c(C)n(CCN3CCOCC3)c3ccccc23)cc1 |  | 146% (inactive) |
| CNC(=O)c1ccc(N2C(=S)N(c3ccc(C#N)c(C(F)(F)F)c3)C(=O)C23CCC3)cc1F | 4.18 µM (active) |  |
| C#CCN(C)[C@H](C)Cc1ccccc1 |  | 84% (inactive) |
| CNC(=O)N1N=C(c2ccc(N)cc2)c2cc3c(cc2CC1C)OCO3 (stereo not drawn) | 1.48 µM (active) |  |
| Cc1cccc(C)c1NC(=O)CN1CCCC1=O |  | 111% (inactive) |
| CN(C)CCc1ccc(O)cc1 |  | 93.5% (inactive) |
| Cc1sc2c(c1C)C(c1ccc(Cl)cc1)=N[C@@H](CC(=O)OC(C)(C)C)c1nnc(C)n1-2 | 0.743 µM (active) |  |
| C=C(C)[C@H]1Cc2c(ccc3c2O[C@@H]2COc4cc(OC)c(OC)cc4[C@@H]2C3=O)O1 | 0.118 µM (active) |  |
| CCCC(C)(COC(N)=O)COC(=O)NC(C)C (stereo not drawn) |  | 104% (inactive) |
| C[C@@H]1O[C@@H](O[C@H]2C[C@@H](O)[C@]3(CO)[C@H]4[C@H](O)C[C@]5(C)[C@@H](C6=CC(=O)OC6)CC[C@]5(O)[C@@H]4CC[C@]3(O)C2)[C@H](O)[C@H](O)[C@H]1O | 0.0296 µM (active) |  |
| Fc1ccc(C(OCCN2CCN(CCCc3ccccc3)CC2)c2ccc(F)cc2)cc1 | 8.33 µM (active) |  |
| Cn1cc(C2=C(c3cn(C4CCN(Cc5ccccn5)CC4)c4ccccc34)C(=O)NC2=O)c2ccccc21 | 5.9 µM (active) |  |
| CC(O)(CS(=O)(=O)c1ccc(F)cc1)C(=O)Nc1ccc(C#N)c(C(F)(F)F)c1 (stereo not drawn) | 0.296 µM (active) |  |
| N[C@@H](Cc1ccc(N(CCCl)CCCl)cc1)C(=O)O | 13.2 µM (active) |  |
